These results are taken from ChEMBL document CHEMBL4513216, “Probing the Open Global Health Chemical Diversity Library for Multistage-Active Starting Points for Next-Generation Antimalarials” (ACS Infect Dis, 2020).

SMILES strings stand for the structures. The campaign covered roughly 69,000 compounds. About 8,600 (12%) showed an effect of 50% or more. This is one part of a sample in which strong results are shown more often than they occur.

The subject of the test is Plasmodium berghei. The experiment in a line: Screen against P. berghei liver stage (PbLuc), transformed with Luciferase, at 10uM. The class given is functional, HepG2. The conditions noted are these: tested at 10 uM.
As to `Cc1ccccc1CC(=O)N(C)C1CCN(c2ccccn2)CC1`, the INHIBITION was 42.9%.
Turning to `CC(Cc1cccc(Cl)c1)NC(=O)Nc1cnn(CC(N)=O)c1` (stereo not given), the INHIBITION amounted to -11.4%.
For `Cc1c[nH]nc1C1CN(c2cnccn2)CCO1` (stereo not given), the INHIBITION was 24.05%.
For `Cn1ncc(Cl)c1C(=O)N1CCC(c2nnsc2S(C)(=O)=O)CC1`, the INHIBITION was -9.2465%.
On to `COc1cccc(Cn2c(=O)n(C)c(=O)c3sccc32)c1`, for which the INHIBITION came out at 50.5%.
Turning to `CCc1nc(NS(=O)(=O)c2cccc(F)c2C)no1`, the INHIBITION came out at 39.7%.
On to `CCNC(=O)[C@@H]1C[C@H](N)CN1C1CCN(c2ccccc2OC)CC1`, for which the INHIBITION is on record as 55.4%.
On to `CCOCc1cc(CN2CCn3c(CO)nnc3C2)ccc1OC`, for which the INHIBITION is -38.2%.
`CCS(=O)(=O)N1CC[C@H](OC)[C@@H]1Cc1ccncc1`: the INHIBITION turned out to be 28.4%.
As for `Cn1nc2c(cc1=O)CN(CCOc1ccccc1C#N)CC2`, the INHIBITION is 74.8%.
For the molecule `O=C(NCC1CCN(CCc2ccccc2)C1)c1c(F)cccc1F` (stereo not given), the INHIBITION turned out to be 45.1%.
On to `CC(C)n1c(=O)[nH]c2cn(-c3ccc(Cl)cc3)c(=O)n21`, for which the INHIBITION is -10.1%.
For `COCCN1CCn2c(nc3cc(C(=O)NC(C)C)ccc32)C1`, the INHIBITION came out at 19.3%.
For `COCCN(C)C(=O)Nc1ccc2c(ccn2CCOC)c1`, the INHIBITION was 58.4%.
The result for `CCC(=O)c1ccc(OCC(=O)N(C)C(C)c2ccon2)cc1` (stereo not given) reads 20.6%.
As for `Cc1ccc(C(=O)N2CCc3ncnc(-c4cnn(C)c4)c3CC2)cn1`, the INHIBITION is -64.6%.
As to `OCC1(NCc2cnc(-c3ccsc3)s2)CCOCC1`, the INHIBITION was -11.7%.
`CN1CCN(C)C(CNc2c(C#N)cnc3ccc(Cl)cc23)C1` (stereo not given): the INHIBITION was determined as 7.18%.
Consider `CC(C(=O)N1CCCCC1)N1CCN(c2nccs2)CC1` (stereo not given), for which the INHIBITION is listed as 41.3%.
For `COc1ccc(CN2CCC3(CC2)CC(c2cccnc2)CO3)cc1` (stereo not given), the INHIBITION is 15.4%.
As to `CN(Cc1cc(C(C)(C)C)n[nH]1)C(=O)c1ccccc1C1CCNC1` (stereo not given), the INHIBITION worked out at -23.2%.
As for `COc1ccc(N2CCCC3(C2)CN(c2nncs2)CCO3)cc1` (stereo not given), the figure is 65.6%; as for `COCc1ccc(CN2CCC(O)(Cn3ccc4ncccc43)CC2)o1`, 38.7%.
As for `O=C1Nc2ccccc2NC12CCN(Cc1nnc(C3CC3)o1)CC2`, the figure is 56.1%.
As to `CCCc1nnc2sc(C3CCN(C4CCN(C)CC4)CC3)nn12`, the INHIBITION was 44.8%.
Consider `CN(C)Cc1ccc(C(=O)N2CCCC(n3cccn3)C2)cc1` (stereo not given), for which the INHIBITION is reported as 61.9%.
As for `CC(C)CNC(=O)CN(C)S(C)(=O)=O`, the figure is 40.7%; as for `CN(C)C(=O)c1cccc(C[S+]([O-])CC(=O)NC2CCCC2)c1` (stereo not given), 54.4%; as for `O=C1CNc2ncnc(Nc3cnn(Cc4cccc(F)c4)c3)c2N1`, -6.47%.
The result for `CC[C@H](C)[C@H](N)C(=O)N1CC(=O)c2sc(Nc3ccc(F)cc3)nc2C1` reads 14.5%; that for `Cc1noc(CN(Cc2cccs2)C2CC2)n1`, 47.3%; that for `Cc1ccc(C2CSCCN2C(=O)c2ccncc2)cc1` (stereo not given), -2.39%.
`Cc1sc(NC(=O)CCC(=O)O)c(C(N)=O)c1-c1ccc(Cl)cc1Cl`: the INHIBITION is 41.6%.
In the case of `O=C1C[C@@H]2CC[C@H](CN1)N2c1cc(-c2ccccc2F)nc2ccnn12`, the INHIBITION was found to be -7.53%.
As for `Cc1cc(C)n(CC2CCCN2C(=O)c2cnc3n[nH]c(C)c3c2)n1` (stereo not given), the figure is 13.6%; as for `Cc1noc2nc3c(c(C(=O)/N=c4\[nH]ncs4)c12)CCC3`, 32.8%; as for `O=C(O)CN1CCC(C(F)(F)F)CC1`, 2.4%.
For the molecule `c1cncc(-c2ncnc3c2CCN(Cc2cccs2)CC3)c1`, the INHIBITION amounted to -49.8%.
Turning to `CCn1cnnc1CCNS(=O)(=O)N1CCCC1c1ccco1` (stereo not given), the INHIBITION was found to be 27.7%.
In the case of `COc1ccc(Br)cc1CN(C)C(C)c1nc(C)no1` (stereo not given), the INHIBITION is recorded as 4.82%.
Consider `COCCC1(CO)CCCN(C(=O)c2cc(Cl)ccc2F)C1` (stereo not given), for which the INHIBITION turned out to be -2.43%.
For the molecule `Cc1sc2ncnc(N3CCCC3Cn3cccn3)c2c1C` (stereo not given), the INHIBITION came to -53%.
Consider `CC(C)c1noc(C(C)N2CCN(Cc3nnc(C4CC4)o3)CC2)n1` (stereo not given), for which the INHIBITION is reported as 0.914%.
For `CCN(Cc1noc(CC(C)C)n1)Cc1cccc(F)c1O`, the INHIBITION is 45.2%.
Take `Cc1nc[nH]c1CN(Cc1ccc(F)cc1)C1CC(C)(C)NC(C)(C)C1`: the INHIBITION came out at 42.4%.
`COc1cccc(C(=O)NCC(c2cccn2C)N2CCCC2)c1OC` (stereo not given): the INHIBITION is given as 75.6%.
Consider `Cc1cnc(N2CCc3c(CNc4ccnc(C)n4)cncc3C2)nc1`, for which the INHIBITION turned out to be 94.6%.
On to `Cc1ccc(C)c(NS(=O)(=O)c2cc3c(c(C(=O)O)c2)OCCO3)c1`, for which the INHIBITION was 38.8%.
As to `CNc1ncc(CN(C)C(=O)c2cccc(-n3cnnc3)c2)cn1`, the INHIBITION was 28.5%.
On to `CNc1nc(C(=O)N2C[C@@H]3CC[C@H]2CN(C2CCOCC2)C3)cs1`, for which the INHIBITION is listed as 12.8%.
As to `CN1CCCCC1CC(=O)Nc1ccc2ncn(C)c2c1` (stereo not given), the INHIBITION turned out to be 9.41%.
The result for `CC(C)Cc1nc(OCC#N)c(C#N)c2c1CCC2` reads 44.9%.
Turning to `CSCCC(=O)N1CCCN(Cc2cnn(C(C)C)c2)CC1`, the INHIBITION came to 4.71%.
As for `O=C(O)c1c[nH]c2cc(NS(=O)(=O)c3cccc(F)c3F)ccc12`, the figure is -10.1%.
Regarding `CC(C)CN(CC(=O)O)C(=O)c1ccc(F)cc1`, the INHIBITION is reported as 17.7%.
As to `CCC(CO)NCc1ccc(-c2ccc(F)c(Cl)c2)o1` (stereo not given), the INHIBITION is 18.8%.
The result for `COc1c(C2CCCN2C(=O)c2cscn2)c(C)nn1C` (stereo not given) reads 38.8%; that for `F[C@@H]1CN(CC2CCCCC2)C[C@@H]1OCc1nc2ccccc2o1`, 29.8%; that for `CN(Cc1ccccc1)C(=O)CN1CCCCC1Cn1cncn1` (stereo not given), 25.6%.
With `CCc1nc(CNCC2CCCN2c2cccnn2)no1` (stereo not given), the INHIBITION is recorded as 23.4%.
Regarding `Cc1nc(COCC2CN(C(=O)N(C)C)Cc3nccn3C2)cs1` (stereo not given), the INHIBITION amounted to 45.4%.
With `CC(=O)N1CCN(C(=O)Nc2ccc(Cl)cc2)[C@H]2CS(=O)(=O)C[C@H]21`, the INHIBITION stood at 12.6%.
With `c1ccc(C[C@H]2CN(Cc3nccs3)CC[C@H]2OCC2CC2)cc1`, the INHIBITION was found to be 50%.
Regarding `Cc1ccc(N2CCc3c(CN(C)Cc4ccco4)cncc3C2)nn1`, the INHIBITION was found to be -11.2%.
On to `Cc1nc(CN2CCCC2Cn2cncn2)nc2ccccc12` (stereo not given), for which the INHIBITION was found to be 5.7%.
As to `Cc1noc(C)c1C(=O)N1C[C@@H]2COC[C@]2(COc2ccccn2)C1`, the INHIBITION is given as 18.5%.
The result for `Cc1ccc2cccc(S(=O)(=O)N(C)CC3CCN(C)C3)c2n1` (stereo not given) reads 16%; that for `CC(C)(C)c1cn(C2CCN(C3CCSC3)CC2)nn1` (stereo not given), 70.9%.
Take `CC(C)N(C)Cc1cncc2c1CCN(C(=O)c1ccc[nH]1)C2`: the INHIBITION is reported as 29%.
For the molecule `CC(C)CCC(=O)N1CCCC1c1nnc2n1CCCCC2` (stereo not given), the INHIBITION is 26.9%.
Regarding `O=C(NCc1ccc2c(c1)CCCO2)c1ccc(C2CCNC2)cc1` (stereo not given), the INHIBITION worked out at 50.4%.
Consider `COc1cc(N2CCC3(CCCN(C(=O)c4cccnc4)C3)C2)ncn1` (stereo not given), for which the INHIBITION turned out to be 19.8%.
As to `Cc1ccccc1C(C)NC(=O)c1ccc(=O)n(C)c1` (stereo not given), the INHIBITION is given as 25.5%.
Turning to `CCOC(=O)CNC(=O)N1CCOC(Cc2ccc(OC)cc2)C1` (stereo not given), the INHIBITION turned out to be -17.4%.
For the molecule `CCC(C)C(=O)N(CC(=O)OC)c1cccc(C)n1` (stereo not given), the INHIBITION is on record as 10.6%.
In the case of `Cc1noc(C)c1C(=O)N1CCCC1c1c(C)nn(C)c1C` (stereo not given), the INHIBITION is recorded as -50.5%.
Regarding `Cc1ccc(F)c(N2CCCC(Nc3nccn4cnnc34)C2=O)c1` (stereo not given), the INHIBITION came out at 52.7%.
Regarding `CCN(Cc1noc(CC(C)C)n1)Cc1ccccc1C(=O)O`, the INHIBITION stood at 58.2%.
Consider `Cc1nc(C)c(C(=O)Nc2cccc(CN3CCC(CO)CC3)c2)o1`, for which the INHIBITION was 61.8%.
In the case of `COCCOC1CCN(C(=O)NCc2coc3ccccc23)CC1`, the INHIBITION is recorded as 46.1%.
For the molecule `CC(C)Oc1ncnc2c1CCN(Cc1ccco1)CC2`, the INHIBITION amounted to 50.7%.
The result for `COCCNc1nc(-c2ccc(S(=O)(=O)N3CCCCCC3)cc2)cs1` reads 62.8%.
In the case of `Cc1csc(Nc2cc(C3CN(C(C)C)C3)nc(C)n2)n1`, the INHIBITION stood at 37.8%.
Consider `COCCN1CC[C@H]2OCC[C@@H](C(=O)N3CCCO3)[C@H]2C1`, for which the INHIBITION was 1.9%.
Take `COc1nc2c(cc1C(=O)N1CCCOC(CN3CCCC3)C1)CCC2` (stereo not given): the INHIBITION is on record as 54.5%.
For `CC(C)CNC(=O)c1cc(C2CC2)nc2c1c(C1CCCN1)nn2C` (stereo not given), the INHIBITION stood at 30%.
Consider `Cc1nc2sccn2c1CNc1cc(C(=O)O)ccc1F`, for which the INHIBITION was -15.7%.
As for `O=c1ccn([C@H]2CCN(Cc3ncc[nH]3)CC[C@@H]2O)c(=O)[nH]1`, the INHIBITION is 24.4%.
As to `CCC(=O)N1CCN(C(=O)Nc2cccc(N3CCOCC3)c2)CC1`, the INHIBITION is listed as 23.2%.
For `Cc1cccc(CN2CCc3ncnc(C4CC4)c3CC2)n1`, the INHIBITION is -27.4%.
Regarding `CCC1c2ccsc2CCN1C(=O)NCCc1ccccn1` (stereo not given), the INHIBITION was 0%.
As for `COc1ccc(-n2nc(C)c(C(C)=O)c2C)cc1C(N)=O`, the figure is -17.5%; as for `CC(C)Nc1nc2c(cc1C(=O)NCC1CC1)CCN(S(C)(=O)=O)CC2`, -39.1%.
The result for `O=C(c1ccc(Cn2cnnn2)cc1)N1CCC(c2ccncc2)CC1` reads -23%.
Regarding `CC(NCc1cccs1)c1ccc(OCc2nccn2C)cc1` (stereo not given), the INHIBITION is on record as 63.8%.
Turning to `O=C(O)c1ccccc1-c1ccc(CN2CCC(CO)C2)cc1` (stereo not given), the INHIBITION came out at -12.3%.
For the molecule `CC(=O)N(C)C1CCN(C(=O)c2cccc3c2ccn3C)CC1`, the INHIBITION is given as 9.63%.
As for `Cc1ncsc1CN1CCn2nc(CCC(=O)N3CCCC3)cc2C1`, the figure is 14.9%; as for `CNC(=O)COc1ccccc1CNC1CCc2ncnn2C1` (stereo not given), 63.6%; as for `COCCN1CCC2(CC1)CN(Cc1cccc(C)n1)C(=O)CO2`, 7.53%.
As to `Cc1nn(C)c2nc3c(c(C(=O)/N=c4\[nH]nc(C(C)C)s4)c12)CCC3`, the INHIBITION is given as 7.83%.
Consider `CC(c1cccc(-c2ncccc2F)c1)N(C)C` (stereo not given), for which the INHIBITION is listed as -17.4%.
For the molecule `Cn1nnc2c1CCN(CC1CC1)C2COCC1CC1` (stereo not given), the INHIBITION is 38.5%.
For `COc1ncccc1C(=O)N1CCC(Nc2ccc(C)nn2)CC1`, the INHIBITION was 33.7%.
For the molecule `Cc1nc(CNC(C)c2cccc(S(=O)(=O)N(C)C)c2)no1` (stereo not given), the INHIBITION is recorded as 39.7%.
